Several values for one entry are separate records, joined by “and”; a condition that tells them apart may be missing. Equal values may be shown once. Inconclusive results are not listed. A number with no mark means an inactive call. Activity calls are given as the source filed them. Calls come from the whole dose curve; as a rule, active = well fitted curve in the direction sought with a large enough effect; inconclusive = small, poorly fitted or top-dose-only effect, or another doubt; inactive = no such curve, though single readings can be large; an effect the other way counts as inactive or inconclusive. Square brackets hold non-standard residues; d marks the D form. Peptide text beside a SMILES is read from it. ξ: configuration not given here. ξTyr(βOH) = NC(C(=O)O)C(O)c1ccc(O)cc1
The compounds below were run against Cellular tumor antigen p53 (Homo sapiens) (UniProt P04637) (assay: Primary qHTS for small molecule compounds that upregulate eGFP-tagged delta133p53alpha (in N-terminal) cells. (AID 2060322; note: nearly all actives have a fitted effect of over 75% in size; note: potency is the fitted concentration of half-maximal effect;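 for activation: cells pre-induced with doxycycline then dosed without doxycycline; 0% = DMSO vehicle and 100% = reference activator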)). Details: NCI-H358 eGFP-delta133p53alpha fluorescence, 24 h; activation: active compounds read high.
Cellular tumor antigen p53 (Homo sapiens), sequence (P04637 whole entry, looked up): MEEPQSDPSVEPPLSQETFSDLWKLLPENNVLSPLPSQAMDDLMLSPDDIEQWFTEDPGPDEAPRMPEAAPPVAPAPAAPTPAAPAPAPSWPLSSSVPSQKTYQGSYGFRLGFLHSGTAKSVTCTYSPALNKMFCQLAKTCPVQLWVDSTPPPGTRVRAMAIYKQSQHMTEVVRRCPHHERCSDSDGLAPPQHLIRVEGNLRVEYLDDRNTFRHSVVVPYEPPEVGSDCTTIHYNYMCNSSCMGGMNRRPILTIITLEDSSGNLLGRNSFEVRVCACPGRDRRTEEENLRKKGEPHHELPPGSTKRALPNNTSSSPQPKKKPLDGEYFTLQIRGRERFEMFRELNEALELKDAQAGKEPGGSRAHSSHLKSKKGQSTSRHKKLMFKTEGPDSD
Procedure, shortened: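 NCI-H358 cells pre-induced 24 h with 10 ng/ml doxycycline for eGFP-delta133p53alpha, plated dox-free and exposed 24 h at 37C to titrated compounds. Fixed, Hoechst-stained; gated GFP peak intensity by laser scanning cytometry, normalized to DMSO (0%) and 57.5 uM 5-azacytidine (100%).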
With `O=C1C=CC2OC(c3ccccc3)C(O)C2O1` (stereo not drawn) the Potency was 30.1 µM (active). Compound `CC12CC34C=CC(=O)C(C)(CCC(=O)O)C3C(CC1C4)O2` (stereo not drawn) has an activation of 23.7%. Work on `C[C@@H]1C[C@H](C)CN(CCC(=O)Nc2ccc(Br)cc2)C1` yielded an activation of 13.4%. `C=CC(C)(C)c1[nH]c2cc3c(cc2c1CC1NC(=O)C2=CCCN2C1=O)C=CC(C)(C)O3` (stereo not drawn) gave an activation of -10.7%. In the case of `CC(O)C/C=C/C=C/C(=O)OC1C=C2COC(=O)C2(O)C2(C)CCCC(C)(C)C12` (stereo not drawn), the activation is reported as 5.34%. `FC(F)(F)c1ccc(Nc2nc3ccc(Oc4ccnc(-c5ncc(C(F)(F)F)[nH]5)c4)cc3[nH]2)cc1` was tested, and the activation was -7.84% and 12.4%. `CC(C)CNC(=O)/C=C/CCCCc1ccc2c(c1)OCO2` showed an activation of 10.7%. Compound `CCC(C)C(=O)OC12C(OC(C)=O)C(C)C3(O)C(C=C(CO)CC4(O)C(=O)C(C)=CC43)C1C2(C)C` (stereo not drawn) has an activation of -19.1%. For `C=C[C@H]1[C@H](O[C@@H]2O[C@H](CO)[C@@H](O)[C@H](O)[C@H]2O)OC=C(C(=O)OC)[C@H]1C/C=C(/C=O)[C@@H]1C(C(=O)OC)=CO[C@@H](O[C@@H]2O[C@H](CO)[C@@H](O)[C@H](O)[C@H]2O)[C@@H]1C=C`, the activation was -22.1%. In the case of `COC(=O)CCSCc1ccc(-c2onc(C)c2NC(=O)OC(C)c2ccccc2Cl)cc1` (stereo not drawn), the activation is reported as -5.25%. In the case of `C=CC(=O)N1CCCC(n2nc(-c3ccc(Oc4ccccc4)cc3)c3c(N)ncnc32)C1` (stereo not drawn), the activation is reported as 18.8%. Work on `O=C1CCC(c2ccccc2)(C2CCN(Cc3ccc(I)cc3)CC2)C(=O)N1` (stereo not drawn) yielded an activation of 4.33%. Compound `CC1(C)CC[C@]2(C(=O)O)CC[C@]3(C)C(=CCC4[C@@]5(C)C[C@@H](O)[C@H](O)[C@](C)(CO)C5CC[C@]43C)[C@@H]2[C@@H]1O` (stereo partly drawn) has an activation of 12.5%.

Each compound was assayed against Aldehyde dehydrogenase, mitochondrial (Homo sapiens) (UniProt P05091) (assay: qHTS for Inhibitors of the Aldehyde Dehydrogenase Family (ALDH2) Primary screen (AID 2061308;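 note: plate controls were vehicle for no effect and reference inhibitor for full effect; nearly all actives have a fitted effect of over 55% in size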)). Details: ALDH2 enzyme inhibition qHTS, 1536-well; series mostly up to 56 µM; activity change, negative = inhibition: at the top concentration.
With `OC[C@@]1(O)CO[C@H](OC[C@H]2O[C@@H](OC(CCCCc3ccc(O)cc3)CCc3ccc(O)cc3)[C@H](O[C@H]3OC[C@](O)(CO)[C@H]3O)[C@@H](O)[C@@H]2O)[C@@H]1O` (stereo partly drawn) the “activity change, negative = inhibition” value was 3.88% [at 16.9 µM]. In the case of `Cc1ccccc1C(=O)Nc1ccc(C(=O)N2CCC[C@@H](O)c3cc(Cl)ccc32)c(C)c1`, the “activity change, negative = inhibition” value is reported as 9.41%. For `CC1(C)CC2C3=CCC4C5(C)CCC(OC6OC(C(=O)O)C(O)C(O)C6OC6OC(CO)C(O)C(O)C6OC6OC(CO)C(O)C(O)C6O)C(C)(CO)C5CCC4(C)C3(C)CCC2(C)C(OC2OCC(O)C(OC3OC(CO)C(O)C(O)C3O)C2O)C1O` (stereo not drawn), the activity change, negative = inhibition was 5.84% [at 11.2 µM]. In the case of `CC(=O)N1CCN(NC(=O)c2ccc(F)cc2)CC1`, the “activity change, negative = inhibition” value is reported as -1.68%. In the case of `CCCCC1CCC(c2nc(-c3ccncc3)no2)CC1` (stereo not drawn), the “activity change, negative = inhibition” value is reported as -26.5%. With `COC(C(=O)N1Cc2[nH]nc(NC(=O)c3ccc(N4CCN(C)CC4)cc3)c2C1)c1ccccc1` (stereo not drawn) the “activity change, negative = inhibition” value was -0.258%. In the case of `C=C1CC[C@@H]2[C@](C)(CO)[C@H](O)CC[C@@]2(C)[C@@H]1C/C=C1/C(=O)OC[C@@H]1O`, the “activity change, negative = inhibition” value is reported as 1.63%. For `CC(C)C1NC(=O)CNC(=O)C2CCCN2C(=O)C(Cc2c[nH]c3ccccc23)NC(=O)CNC(=O)C(C(O)c2ccc(O)cc2)NC(=O)CNC1=O` (stereo not drawn) (cyclo(G[ξTyr(βOH)]GWPGV); configuration not given here), the “activity change, negative = inhibition” value was -0.0859% [at 16.9 µM]. For `COc1cc(C/C(=C/NC(C)=O)N(CC(=O)Cc2ccccc2)C(C)=O)cc2c1OCO2`, the “activity change, negative = inhibition” value was -9.12% [at 28 µM]. With `CC(C)(O)/C=C/C(=O)[C@](C)(O)[C@H]1[C@H](O)C[C@@]2(C)[C@@H]3CC=C4[C@@H](C=C(O[C@@H]5O[C@H](CO)[C@@H](O)[C@H](O)[C@H]5O)C(=O)C4(C)C)[C@]3(C)C(=O)C[C@]12C` the “activity change, negative = inhibition” value was 7.52% [at 16.9 µM]. With `C[C@@H]1CC[C@@]23CC[C@]4(C)[C@@](C=CC5[C@@]6(C)CC[C@H](O)C(C)(C)C6CC[C@]54C)(OC2=O)C3[C@H]1C` (stereo partly drawn) the “activity change, negative = inhibition” value was 4.97% [at 28 µM]. In the case of `CC(C)C1NC(=O)C2CCCN2C1=O` (stereo not drawn), the “activity change, negative = inhibition” value is reported as -1.85%. With `CCCCNc1ncc(C(=O)NCc2ccc(-n3ccnc3)cc2)c(NC2CCC(O)CC2)n1` (stereo not drawn) the “activity change, negative = inhibition” value was 62.7%. `C[C@@H]1C(=O)O[C@H](C)[C@H]1CC(=O)[C@](C)(O)[C@H]1CC[C@@]2(O)C3=CC(=O)[C@@H]4C[C@@H](O)[C@@H](O)C[C@]4(C)C3CC[C@]12C` (stereo partly drawn) was tested, and the “activity change, negative = inhibition” value was -3.92% [at 28 µM]. `C=C(C(=O)O)[C@H]1C[C@]2(C)[C@@H](O)CC[C@]23O[C@H]1C[C@@H]3C` was tested, and the “activity change, negative = inhibition” value was -1.76%. In the case of `CC1(C)NC2N(C1=O)c1ccccc1C2(O)CC(C(=O)O)n1cnc2ccccc2c1=O` (stereo not drawn), the “activity change, negative = inhibition” value is reported as -3.32% [at 28 µM]. Compound `CC1OC(OC2C(CO)OC(OCC3OC(OC(=O)C45CCC(C)(C)CC4C4=CCC6C7(C)CCC(OC8OC(C(=O)O)C(O)C(OC9OC(CO)C(O)C(O)C9O)C8O)C(C)(C)C7CCC6(C)C4(C)CC5)C(O)C(O)C3O)C(O)C2O)C(O)C(O)C1O` (stereo not drawn) has an activity change, negative = inhibition of -0.0745% [at 11.2 µM]. For `COC(=O)c1cc(OC)c(O[C@@H]2O[C@@H](C)[C@H](O)[C@@H](O)[C@H]2O)c(OC)c1`, the “activity change, negative = inhibition” value was -0.964%. In the case of `O=C1C[C@@]2(C(=O)N1)C(=O)N(Cc1ccc(Br)cc1F)C(=O)c1cccn12`, the “activity change, negative = inhibition” value is reported as -16.6%. With `C=C1C(O[C@@H]2O[C@H](CO)[C@@H](O)[C@H](O)[C@@H]2O)CC2C(C)(C)C(O)CCC2(C)C1CC/C(C)=C\CO` (stereo partly drawn) the “activity change, negative = inhibition” value was 9.4% [at 28 µM]. `C=C1CC2[C@@]3(C)C=CC(=O)C(C)(C)C3=C(O)C(=O)[C@@]2(C)C2(C(=O)OC)C(=O)C(C)OC(=O)[C@@]12C` (stereo partly drawn) was tested, and the “activity change, negative = inhibition” value was -0.645% [at 28 µM]. `COc1cc2c(cc1OC)[C@@H]1[C@H](O)[C@@H](OC)C=C3CCN(C2)[C@H]31` was tested, and the “activity change, negative = inhibition” value was 6.15%. `CCOc1ccc(-n2c(C(C)N(Cc3cccnc3)C(=O)Cc3ccc(F)c(C(F)(F)F)c3)nc3ncccc3c2=O)cc1` (stereo not drawn) was tested, and the “activity change, negative = inhibition” value was -0.178%. `CC(C)(O)C1CC(=O)C2(C)C(CCC3(C)C(c4ccoc4)OC(=O)C4OC432)C12CCC(=O)OC2` (stereo not drawn) was tested, and the “activity change, negative = inhibition” value was -7.28% [at 28 µM]. For `OC(CN1CCN(c2cccc(Cl)c2)CC1)C(c1ccccc1)c1ccccc1` (stereo not drawn), the “activity change, negative = inhibition” value was -3.52%. In the case of `NC(=O)NCCCC(NC(=O)Cc1ccccc1)C(=O)O` (stereo not drawn), the “activity change, negative = inhibition” value is reported as 20.7%. With `CCC(CC)C(=O)Nc1sc2c(c1C#N)CCC(C(C)(C)CC)C2` (stereo not drawn) the “activity change, negative = inhibition” value was 5.18%. With `O=C1C=CC2OC(c3ccccc3)C(O)C2O1` (stereo not drawn) the “activity change, negative = inhibition” value was -0.532%. `CC12CC34C=CC(=O)C(C)(CCC(=O)O)C3C(CC1C4)O2` (stereo not drawn) was tested, and the “activity change, negative = inhibition” value was -2.68%. `C[C@@H]1C[C@H](C)CN(CCC(=O)Nc2ccc(Br)cc2)C1` was tested, and the “activity change, negative = inhibition” value was -6.26%. For `C=CC(C)(C)c1[nH]c2cc3c(cc2c1CC1NC(=O)C2=CCCN2C1=O)C=CC(C)(C)O3` (stereo not drawn), the “activity change, negative = inhibition” value was -2.07% [at 28 µM]. For `CC(O)C/C=C/C=C/C(=O)OC1C=C2COC(=O)C2(O)C2(C)CCCC(C)(C)C12` (stereo not drawn), the “activity change, negative = inhibition” value was -9.27%. `FC(F)(F)c1ccc(Nc2nc3ccc(Oc4ccnc(-c5ncc(C(F)(F)F)[nH]5)c4)cc3[nH]2)cc1` was tested, and the “activity change, negative = inhibition” value was 1.05%. In the case of `CC(C)CNC(=O)/C=C/CCCCc1ccc2c(c1)OCO2`, the “activity change, negative = inhibition” value is reported as 21.5%. In the case of `CCC(C)C(=O)OC12C(OC(C)=O)C(C)C3(O)C(C=C(CO)CC4(O)C(=O)C(C)=CC43)C1C2(C)C` (stereo not drawn), the “activity change, negative = inhibition” value is reported as -1.25% [at 28 µM]. In the case of `C=C[C@H]1[C@H](O[C@@H]2O[C@H](CO)[C@@H](O)[C@H](O)[C@H]2O)OC=C(C(=O)OC)[C@H]1C/C=C(/C=O)[C@@H]1C(C(=O)OC)=CO[C@@H](O[C@@H]2O[C@H](CO)[C@@H](O)[C@H](O)[C@H]2O)[C@@H]1C=C`, the “activity change, negative = inhibition” value is reported as -3.74% [at 16.9 µM]. For `COC(=O)CCSCc1ccc(-c2onc(C)c2NC(=O)OC(C)c2ccccc2Cl)cc1` (stereo not drawn), the “activity change, negative = inhibition” value was -6.54%. With `C=CC(=O)N1CCCC(n2nc(-c3ccc(Oc4ccccc4)cc3)c3c(N)ncnc32)C1` (stereo not drawn) the “activity change, negative = inhibition” value was 29.2%. In the case of `O=C1CCC(c2ccccc2)(C2CCN(Cc3ccc(I)cc3)CC2)C(=O)N1` (stereo not drawn), the “activity change, negative = inhibition” value is reported as -0.707%. In the case of `CC1(C)CC[C@]2(C(=O)O)CC[C@]3(C)C(=CCC4[C@@]5(C)C[C@@H](O)[C@H](O)[C@](C)(CO)C5CC[C@]43C)[C@@H]2[C@@H]1O` (stereo partly drawn), the “activity change, negative = inhibition” value is reported as -1.28% [at 28 µM].

From PubChem BioAssay (NCATS)
